Inconclusive results are not listed. Activity calls are given as the source filed them. Unless noted, calls come from the whole dose curve; as a rule, active = well fitted curve in the direction sought with a large enough effect in the repeat runs; inconclusive = weak or mixed curves; inactive = no such curve, though single readings can be large; an effect the other way counts as inactive or inconclusive.
Key:
[1] = qHTS assay to identify small molecule agonists of the peroxisome proliferator-activated receptor delta (PPARd) signaling pathway - cell viability counter screen (AID 743211); note: % is set by controls: 0 for no effect and ±100 for the full control effect; nearly all actives have a fitted effect of over 55% in size
How it was run: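 Following 5 h plating at 37 C and 5% CO2, PPARd UAS-bla HEK293H cells took up test compounds for 17 h. Viability was quantified by luminescence 30 min after CellTiter-Glo addition at room temperature.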

[2] = qHTS assay to identify small molecule agonists of the farnesoid-X-receptor (FXR) signaling pathway - cell viability counter screen (AID 743218); note: % is set by controls: 0 for no effect and ±100 for the full control effect; nearly all actives have a fitted effect of over 45% in size
How it was run: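 HEK 293T FXR-bla cells; 5 h pre-incubation, 16 h compound exposure at 37 C; LiveBLAzer substrate 2 h RT, then CellTiter-Glo 30 min RT, luminescence.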

[3] = qHTS assay to identify small molecule agonists of the vitamin D receptor (VDR) signaling pathway - cell viability counter screen (AID 743224); note: series mostly up to about 63 µM; % is set by controls: 0 for no effect and ±100 for the full control effect; nearly all actives have a fitted effect of over 50% in size
How it was run: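 Luminescence from CellTiter-Glo, read after 30 min at room temperature, reports viability of VDR-bla cells treated with compounds for 16 h at 37C in the wells used for the beta-lactamase FRET read.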

[4] = qHTS assay to identify small molecule antagonists of the vitamin D receptor (VDR) signaling pathway - cell viability counter screen (AID 743225); note: % is set by controls: 0 for no effect and ±100 for the full control effect; nearly all actives have a fitted effect of over 50% in size
How it was run: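 In this counter screen, VDR-bla HEK 293T cells receive test compound plus 3 nM final calcitriol for 16 h at 37C. Room-temperature steps of 2 h with the beta-lactamase substrate, then 30 min with CellTiter-Glo, precede the luminescence read.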

[5] = qHTS assay to identify small molecule agonists of the NFkB signaling pathway - cell viability counter screen (AID 1159515; calls by dose curve; note: series mostly up to about 61 µM; % is set by controls: 0 for no effect and ±100 for the full control effect; nearly all actives have a fitted effect of over 55% in size)
How it was run: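 Luminescence from CellTiter-Glo (30 min, room temperature) gives viability, measured in the same wells as the beta-lactamase reporter read. Cells were NFkB-bla ME-180, 2,000 per well, treated 5 hr with compounds.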

[6] = qHTS assay to identify small molecule agonists of the endoplasmic reticulum stress response signaling pathway (AID 1159516; active = well fitted activation curve with a large enough effect in the signal ratio in the repeat runs, not every such curve was filed as active; the % refers to the signal ratio; note: % is set by controls: 0 for no effect and ±100 for the full control effect)
How it was run: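 Read-out is beta-lactamase cleavage of a FRET substrate (405 nm excitation; 460 and 530 nm emissions) in ESRE-bla HeLa cells after a 5 hr compound exposure at 37 C. Substrate incubation ran 2 hr at room temperature.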

[7] = qHTS assay to identify small molecule agonists of the endoplasmic reticulum stress response signaling pathway - cell viability counter screen (AID 1159517; calls by dose curve;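 note: HeLa cells carrying an ER stress response element beta-lactamase reporter; series mostly up to about 61 µM; % is set by controls: 0 for no effect and ±100 for the full control effect; nearly all actives have a fitted effect of over 50% in size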)
How it was run: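 Counter-screen wells were identical to the reporter wells. Cells were plated at 1,500 per well and dosed for 5 hr, then read for luminescence 30 min after CellTiter-Glo addition.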

[8] = qHTS assay to identify small molecule antagonists of the retinoid-related orphan receptor gamma (ROR-gamma) signaling pathway - cell viability counter screen (AID 1159520); note: % is set by controls: 0 for no effect and ±100 for the full control effect; nearly all actives have a fitted effect of over 50% in size
How it was run: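 Tet-on ROR gamma CHO cells were given compounds for 2 hr, then doxycycline hyclate at 1 uM final, and incubated 16 hr at 37 C. Viability was measured as ATP content by CellTiter-Glo luminescence.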

[9] = qHTS assay to identify small molecule agonists of the AP-1 signaling pathway - cell viability counter screen (AID 1159525; calls by dose curve; note: nearly all actives have a fitted effect of over 55% in size)
How it was run: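 AP-1-bla ME-180 cells in Opti-MEM with 0.5% dialyzed FBS, compound exposure 5 h at 37 C in 15-point titration. Viability read in the same wells as ATP content by CellTiter-Glo luminescence, normalised to tetra-n-octylammonium bromide and DMSO controls.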

[10] = qHTS assay to identify small molecule agonists of the AP-1 signaling pathway (AID 1159526; calls by dose curve; note: % is set by controls: 0 for no effect and ±100 for the full control effect)
[11] = biological target: Retinoic acid receptor RXR-alpha (Homo sapiens) (UniProt P19793); assay: qHTS assay to identify small molecule agonists of the RXR signaling pathway (AID 1159527; calls by dose curve; note: % is set by controls: 0 for no effect and ±100 for the full control effect; nearly all actives have a fitted effect of over 35% in size)
How it was run: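 Fluorescence ratio readout (460 vs 530 nm) from GeneBLAzer RXR-alpha HEK 293T cells after 16 hr compound treatment; cells seeded 5 hr beforehand in low-serum, charcoal-stripped medium.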

[12] = qHTS assay to identify small molecule antagonists of the peroxisome proliferator-activated receptor delta (PPARd) signaling pathway - cell viability counter screen (AID 743213)
How it was run: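 Luminescence from CellTiter-Glo, added after the bla read and incubated 30 min at room temperature, gives viability of HEK293H PPARd-bla cells exposed to compounds for 17 h at 37 C with 300 nM L165041.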

[13] = qHTS assay to identify small molecule antagonists of the farnesoid-X-receptor (FXR) signaling pathway - cell viability counter screen (AID 743221; active = well fitted cell-killing curve with a large enough effect in the repeat runs, not every such curve was filed as active)
How it was run: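 Compound effects on cell number were measured as CellTiter-Glo luminescence in HEK 293T cells expressing FXR-UAS-bla, after 16 h at 37 C with 50 uM CDCA (final).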

[14] = biological target: Peroxisome proliferator-activated receptor delta (Homo sapiens) (UniProt Q03181); assay: qHTS assay to identify small molecule agonists of the peroxisome proliferator-activated receptor delta (PPARd) signaling pathway (AID 743212; calls by dose curve; note: % is set by controls: 0 for no effect and ±100 for the full control effect)
How it was run: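 Quantitative high-throughput agonist screen in a HEK293H beta-lactamase reporter line under UAS control. Compounds in DMSO, at 37 C. Fluorescence read after 2 h with FRET substrate at room temperature.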

[15] = biological target: Peroxisome proliferator-activated receptor delta (Homo sapiens) (UniProt Q03181); assay: qHTS assay to identify small molecule antagonists of the peroxisome proliferator-activated receptor delta (PPARd) signaling pathway (AID 743215; active = well fitted inhibition curve with a large enough effect in the signal ratio in the repeat runs, not every such curve was filed as active; the % refers to the signal ratio;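 note: cells stimulated with agonist L165041 at 300 nM final during compound exposure; series mostly up to about 62 µM; % is set by controls: 0 for no effect and ±100 for the full control effect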)
How it was run: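 Read-out is beta-lactamase FRET fluorescence, measured 2 h after substrate addition at room temperature. Beforehand, UAS-bla HEK293H cells carrying the PPARd reporter were exposed to compounds with L165041 at 300 nM final for 17 h at 37 C.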

[16] = biological target: Bile acid receptor (Homo sapiens) (UniProt Q96RI1); assay: qHTS assay to identify small molecule antagonists of the farnesoid-X-receptor (FXR) signaling pathway (AID 743217; active = well fitted inhibition curve with a large enough effect in the signal ratio in the repeat runs, not every such curve was filed as active; the % refers to the signal ratio; note: % is set by controls: 0 for no effect and ±100 for the full control effect)
How it was run: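 HEK 293T FXR-UAS-bla, 5000 cells/well; compound + CDCA 50 uM final; 16 h, 37 °C; B/G FRET substrate 2 h RT; fluorescence.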

[17] = biological target: Bile acid receptor (Homo sapiens) (UniProt Q96RI1); assay: qHTS assay to identify small molecule agonists of the farnesoid-X-receptor (FXR) signaling pathway (AID 743220; active = well fitted activation curve with a large enough effect in the signal ratio in the repeat runs, not every such curve was filed as active; the % refers to the signal ratio; note: % is set by controls: 0 for no effect and ±100 for the full control effect)
How it was run: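 Beta-lactamase reporter under UAS control in GeneBLAzer FXR HEK 293T cells (5000/well) measured with LiveBLAzer FRET substrate after 2 h at room temperature. Compound exposure lasted 16 h at 37C.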

[18] = biological target: Vitamin D3 receptor (Homo sapiens) (UniProt P11473); assay: qHTS assay to identify small molecule agonists of the vitamin D receptor (VDR) signaling pathway (AID 743222; calls by dose curve; note: % is set by controls: 0 for no effect and ±100 for the full control effect)
How it was run: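 VDR-bla cells, 2,000/well; 4 h preincubation 37C; cpd (DMSO) 16 h; LiveBLAzer B/G substrate 2 h RT; fluorescence intensity read.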

[19] = biological target: Vitamin D3 receptor (Homo sapiens) (UniProt P11473); assay: qHTS assay to identify small molecule antagonists of the vitamin D receptor (VDR) signaling pathway (AID 743223; active = well fitted inhibition curve with a large enough effect in the signal ratio in the repeat runs, not every such curve was filed as active; the % refers to the signal ratio; note: % is set by controls: 0 for no effect and ±100 for the full control effect)
How it was run: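 Beta-lactamase activity in VDR-bla cells is measured by FRET substrate fluorescence (2 h, room temperature) after cells spend 16 h at 37C with test compound and 3 nM final 1alpha,25-dihydroxyvitamin D3.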

[20] = biological target: Nuclear receptor ROR-gamma (Homo sapiens) (UniProt P51449); assay: qHTS assay to identify small molecule antagonists of the retinoid-related orphan receptor gamma (ROR-gamma) signaling pathway (AID 1159521)
How it was run: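 Screening format: cell-based luciferase reporter in CHO cells with doxycycline-inducible RORγ. Compound pre-exposure lasts 2 h, doxycycline is 1 uM final, induction runs 16 h at 37 C, and ONE-Glo luminescence is read.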

Chain of Vitamin D3 receptor (Homo sapiens) (P11473 whole entry, looked up): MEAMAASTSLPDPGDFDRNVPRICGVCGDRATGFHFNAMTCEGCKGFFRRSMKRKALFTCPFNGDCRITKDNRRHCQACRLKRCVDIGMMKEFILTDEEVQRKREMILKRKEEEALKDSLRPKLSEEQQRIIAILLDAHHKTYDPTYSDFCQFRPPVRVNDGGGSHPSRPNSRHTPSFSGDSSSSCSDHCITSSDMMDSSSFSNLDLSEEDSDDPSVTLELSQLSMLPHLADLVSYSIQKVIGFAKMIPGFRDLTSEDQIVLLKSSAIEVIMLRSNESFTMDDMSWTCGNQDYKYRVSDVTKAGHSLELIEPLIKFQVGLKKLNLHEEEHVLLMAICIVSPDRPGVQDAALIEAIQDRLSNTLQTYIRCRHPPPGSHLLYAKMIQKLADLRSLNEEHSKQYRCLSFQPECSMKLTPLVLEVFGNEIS
Chain of Retinoic acid receptor RXR-alpha (Homo sapiens) (P19793 whole entry, looked up): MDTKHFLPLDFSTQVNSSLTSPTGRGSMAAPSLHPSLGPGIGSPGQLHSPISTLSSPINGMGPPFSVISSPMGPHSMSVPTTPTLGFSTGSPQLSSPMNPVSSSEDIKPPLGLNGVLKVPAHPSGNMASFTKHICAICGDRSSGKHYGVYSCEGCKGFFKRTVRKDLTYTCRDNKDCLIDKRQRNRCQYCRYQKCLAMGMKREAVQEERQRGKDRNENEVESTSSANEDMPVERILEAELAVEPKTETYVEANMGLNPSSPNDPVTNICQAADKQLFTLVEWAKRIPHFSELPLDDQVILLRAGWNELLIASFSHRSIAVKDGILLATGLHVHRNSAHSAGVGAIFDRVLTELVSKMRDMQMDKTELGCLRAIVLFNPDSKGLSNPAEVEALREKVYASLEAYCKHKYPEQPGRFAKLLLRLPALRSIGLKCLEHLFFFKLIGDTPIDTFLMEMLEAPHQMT
Chain of Peroxisome proliferator-activated receptor delta (Homo sapiens) (Q03181 whole entry, looked up): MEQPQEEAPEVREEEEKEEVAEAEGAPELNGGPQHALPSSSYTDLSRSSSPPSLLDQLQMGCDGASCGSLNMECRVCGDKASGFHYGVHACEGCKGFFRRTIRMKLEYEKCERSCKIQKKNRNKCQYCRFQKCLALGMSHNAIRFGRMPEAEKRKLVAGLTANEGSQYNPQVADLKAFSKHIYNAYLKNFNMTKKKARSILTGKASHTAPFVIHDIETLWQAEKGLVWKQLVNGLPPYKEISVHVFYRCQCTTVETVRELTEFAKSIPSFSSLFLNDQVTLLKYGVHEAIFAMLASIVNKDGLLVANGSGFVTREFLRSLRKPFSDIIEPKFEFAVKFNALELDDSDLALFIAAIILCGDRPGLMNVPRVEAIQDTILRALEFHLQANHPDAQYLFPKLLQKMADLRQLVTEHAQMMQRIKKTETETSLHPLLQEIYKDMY
Chain of Bile acid receptor (Homo sapiens) (Q96RI1 whole entry, looked up): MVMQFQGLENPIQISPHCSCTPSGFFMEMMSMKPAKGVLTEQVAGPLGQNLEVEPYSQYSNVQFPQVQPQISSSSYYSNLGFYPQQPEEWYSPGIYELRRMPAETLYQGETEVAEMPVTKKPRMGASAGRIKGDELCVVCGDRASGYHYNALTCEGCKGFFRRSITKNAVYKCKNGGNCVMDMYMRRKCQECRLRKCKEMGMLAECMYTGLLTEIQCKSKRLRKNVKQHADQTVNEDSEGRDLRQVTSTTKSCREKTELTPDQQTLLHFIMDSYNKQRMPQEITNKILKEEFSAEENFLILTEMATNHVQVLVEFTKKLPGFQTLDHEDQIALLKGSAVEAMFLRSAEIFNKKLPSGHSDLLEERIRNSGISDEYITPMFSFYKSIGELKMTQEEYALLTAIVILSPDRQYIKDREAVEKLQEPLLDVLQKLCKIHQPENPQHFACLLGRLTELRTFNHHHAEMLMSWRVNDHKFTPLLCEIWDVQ

CCn1cc[n+](C)c1 (tested in a mixture with another compound)
inactive: Potency [1] | Potency [2] | Potency [3] | Potency [4] | Potency [5] | Potency [6] | Potency [7] | Potency [8] | Potency [9] | Potency [10] | Potency [11]

[Cl-].[Cl-].[Sn+2]
inactive: Potency [1] | Potency [12] | Potency [2] | Potency [13] | Potency [4] | Potency [5] | Potency [6] | Potency [7] | Potency [8] | Potency [9] | Potency [10] | Potency [11]

Cc1ccn2nc(S(=O)(=O)Nc3c(F)cccc3F)nc2n1
inactive: Potency [1] | Potency [14] | Potency [12] | Potency [15] | Potency [16] | Potency [2] | Potency [17] | Potency [13] | Potency [18] | Potency [19] | Potency [3] | Potency [4] | Potency [5] | Potency [6] | Potency [7] | Potency [8] | Potency [10] | Potency [11]

Clc1c(Cl)c(Cl)c(Cl)c(Cl)c1Cl
inactive: activity change, negative = cytotoxicity [1] 0.119% [at 5.95 µM] | activation [14] -6.6% [at 5.95 µM] | viability change, negative = cytotoxic [12] 0.753% [at 6.26 µM] | ratio activity, negative = inhibition [15] -0.823% [at 6.26 µM] | viability change, negative = cytotoxic [2] 24.1% [at 5.95 µM] | activity change, negative = cytotoxicity [13] 10.7% [at 5.95 µM] | activation [18] -0.148% [at 6.01 µM] | activity change, negative = inhibition [19] 0.227% [at 6.95 µM] | viability change, negative = cytotoxic [4] -2.04% [at 6.95 µM] | activity, negative = cytotoxic [5] 7.25% [at 6.95 µM] | activation [6] -1.07% [at 6.95 µM] | activity, negative = cytotoxicity [8] 5.16% [at 8.39 µM] | activity change, negative = inhibition [20] 5.22% [at 8.39 µM] | viability change, negative = cytotoxic [9] 5.85% [at 6.97 µM] | activation [10] -2.52% [at 6.97 µM] | activation [11] 5.73% [at 6.98 µM]

Reference: PubChem BioAssay (Tox21)
